# Source: PubChem
# TDP1 block – TDP1 (human) enzyme inhibition. Potency, µM (titrated, usually from 130 µM), inactives show top-dose activity change, negative = inhibition, actives largely listed as inhibitors. 0.28% of 350,000 active. Q9NUW8. AID 485290. recombinant TDP1, AlphaScreen DNA substrate cleavage; further: potency means the concentration at half of the fitted maximal effect; on the % scale 0 is the no-effect control and ±100 the full control effect; nearly all actives have a fitted effect of over 40% in size
# Target sequence (Q9NUW8 whole entry, looked up): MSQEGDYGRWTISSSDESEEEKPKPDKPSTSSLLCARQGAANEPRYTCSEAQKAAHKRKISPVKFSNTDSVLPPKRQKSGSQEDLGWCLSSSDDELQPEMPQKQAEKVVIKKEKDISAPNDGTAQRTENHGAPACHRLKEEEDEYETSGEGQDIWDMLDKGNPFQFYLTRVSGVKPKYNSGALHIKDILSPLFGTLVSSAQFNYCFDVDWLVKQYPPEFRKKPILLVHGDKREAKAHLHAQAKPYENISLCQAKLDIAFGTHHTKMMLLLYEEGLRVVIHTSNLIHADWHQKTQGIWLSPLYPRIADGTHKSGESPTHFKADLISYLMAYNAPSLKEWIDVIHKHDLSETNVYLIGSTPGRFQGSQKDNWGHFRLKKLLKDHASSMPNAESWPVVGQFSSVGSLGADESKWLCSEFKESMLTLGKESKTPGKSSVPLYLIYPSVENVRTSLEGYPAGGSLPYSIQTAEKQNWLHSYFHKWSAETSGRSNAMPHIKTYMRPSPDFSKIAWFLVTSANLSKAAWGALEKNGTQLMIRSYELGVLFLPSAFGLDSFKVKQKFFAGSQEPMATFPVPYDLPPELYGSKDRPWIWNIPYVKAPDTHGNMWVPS
#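 Enzyme-compound mixtures sat 15 min at room temperature, followed by a 5 min reaction with 15 nM final substrate and 10 min with AlphaScreen beads. Recombinant human Tdp1 was used at 1 nM final.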
# TDP1 cell CPT – growth inhibition of DT40 Tdp1-/-;hTDP1 cells with camptothecin (screen for TDP1 inhibitors). chicken DT40 Tdp1-/-;hTDP1 cells + 20 nM CPT, ATP luminescence, 48 h. Potency, µM (top dose mostly 46.2 µM), inactives show top-dose activity change, negative = growth inhibition, actives largely listed as inhibitors. AID 686979. 12% of 420,000 active; further: potency means the concentration at half of the fitted maximal effect; on the % scale 0 is the no-effect control and ±100 the full control effect; nearly all actives have a fitted effect of over 55% in size
#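 Chicken DT40 Tdp1-/- cells complemented with human TDP1, 400 cells/well, exposed to compounds plus 20 nM camptothecin for at least 48 h at 37 C; viability read as ATP content by CellTiter-Glo luminescence.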
# IL1B secr inh – inflammasome signaling inhibition, IL-1 beta readout; THP-1 LPS/ATP IL-1B secretion, AlphaLISA, 16 h; hits give low values; activity change, % at 57.5 µM; 4.7% of 360,000 active; AID 743279; in the data active means activity change below about -50%; inconclusive means mostly about -30% to -49%; further: on the % scale 0 is the no-effect control and ±100 the full control effect
#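 Secreted IL-1B measured by AlphaLISA bead assay after 16 h compound exposure of THP-1 cells; compounds (final up to 57.5 uM) added 1 h before LPS (250 ng/mL) and ATP (1.25 mM) stimulation; lower signal means less secretion.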
# TGFb inhibitor – inhibitors of TGF-b signaling | HepG2 CAGA-GFP TGF-b/SMAD3 reporter, GFP fluorescence, 18 h; TGF-beta stimulated, 500 pg/mL final | Potency, µM (series often up to 46.1 µM), for inactives: top-dose activity, negative = inhibition, most hits filed as inhibitors | 1.2% of 410,000 active; further: potency means the concentration at half of the fitted maximal effect; on the % scale 0 is the no-effect control and ±100 the full control effect; nearly all actives have a fitted effect of over 65% in size
#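 TGF-beta reporter screen: HEPG2 CAGA-GFP, 1% FBS, 500 pg/mL TGF-beta final, 18 h; per-cell GFP summed per well; curves fitted and categorized by class.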
# HepG2 tox – kills HepG2 cells in TGF-b inhibitor counter-screen. HepG2 CAGA-GFP viability, ATP luminescence, 18 h. Potency, µM (doses to about 46.1 µM), without a hit: top-dose activity change, negative = cytotoxicity, actives largely listed as cytotoxic. 0.76% of 410,000 active; further: potency means the concentration at half of the fitted maximal effect
#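 HepG2 CAGA-GFP cells (1000/well, DMEM with 1% FBS) received compound, then TGF-beta at 500 pg/mL final, and were incubated 18 hours at 37 degrees C. Viability was read by CellTiter-Glo luminescence. Media-only wells were set as complete cell-killing and DMSO as no toxicity.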
# DT40 TDP1 no CPT – qHTS for Inhibitors of human tyrosyl-DNA phosphodiesterase 1 (TDP1): qHTS in cells in absence of CPT | DT40 Tdp1-/- hTDP1 cells, no CPT, ATP luminescence, 48 h | Potency, µM (highest dose often 46.2 µM), for inactives: top-dose activity change, negative = growth inhibition, usual class: inhibitors | 15% of 420,000 active | AID 686978, 2013; further: potency means the concentration at half of the fitted maximal effect; on the % scale 0 is the no-effect control and ±100 the full control effect; nearly all actives have a fitted effect of over 55% in size
#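 Readout: luminescence from CellTiter-Glo after 30 min in the dark at RT. Cells: DT40 Tdp1-/- with stable hTDP1, 400/well. Exposure: compounds alone, ≥48 hr, 37 °C.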
# * hit, by the source's call; ? = inconclusive; . = not tested or not shown; [ ] = remark or other dose. A selection: hits, their analogues and other compounds. The true share with any hit is near 18%. Unless noted, the call rests on the fitted dose curve; in most records, active means well fitted curve in the direction sought with a large enough effect; inconclusive means small, poorly fitted or top-dose-only effect, or another doubt; inactive means no such curve, though single readings can be large; an effect the other way counts as inactive or inconclusive.
SMILES,TDP1 block,TDP1 cell CPT,IL1B secr inh,TGFb inhibitor,HepG2 tox,DT40 TDP1 no CPT
COc1cc2ccccc2cc1C(=O)Nc1ccc2oc(-c3cccc(Cl)c3Cl)nc2c1,3.1%[12.3 µM],-25.8%,.,?,-0.9%,-8.2%
CC(=O)NC(CC(=O)Nc1ccc2c(c1)OCCO2)c1ccccc1 (stereo not given),1.0%,-1.2%,-7.7,-15.3%,8.7%,0.8%
COc1ccc([N+](=O)[O-])cc1NC(=O)c1cn(-c2ccc(Cl)cc2)c(=O)c2ccccc12,0.6%,-14.4%,1.9,-19.3%,5.5%,-20.7%
O=C(Cn1ncn2c(cc3sccc32)c1=O)NC1CCCC1,2.0%,-4.8%,-21.6,1.1%,-2.4%,-11.6%
CCOC(=O)c1ccc(N2C(=O)Cc3ccccc3C2=O)cc1,2.7%[0.0935 µM],?,-11.1,-4.3%,5.4%,?
COC(=O)c1ccc(CN2CCCC(C(=O)c3cc(F)ccc3OC)C2)cc1 (stereo not given),.,?,0.0,-27.4%,-32.9%,-28.1%
Cc1noc(C)c1S(=O)(=O)N(CC(=O)NCc1ccc2c(c1)OCO2)c1ccc(C(C)C)cc1,3.9%,?,-1.9,-12.4%,-9.5%,?
O=C(Cc1cccs1)Nc1cc(S(=O)(=O)N2CCCCC2)ccc1Cl,-3.4%,-17.6%,-4.9,-6.5%,-12.9%,-18.1%
C=CCn1c(O)c(N=Nc2ccccc2O)c2ccccc21,5.2%,?,?,?,-52.3%,18.4µM*
O=S(=O)(c1ccc2ccccc2c1)N1CCCCCC1,2.8%,4.0%,-1.9,10.3%,-30.5%,-20.8%
COC(=O)c1nn(-c2ccccc2)c(Cl)c1/C=N/OCc1ccc(Cl)cc1Cl,2.1%,16.4µM*,-1.4,?,-5.1%,29.1µM*
Cc1ccc2[nH]c(C(=O)O)c(NC(=O)CN3CCN(c4cccc(C)c4C)CC3)c2c1,1.0%,?,44.6,?,-6.2%,23.1µM*
C#CCOCCOCCOCCNc1nc(N2CCN(C(=O)CCCCCCCCCCNC(=O)[C@H]([C@@H](C)CC)n3cc(CCCCN=C(N)N)nn3)CC2)nc(N2CCN(C(=O)CCCCCCCCCCNC(=O)[C@H](CCCCN)n3cc(C)nn3)CC2)n1,14.8%,23.1µM*,-111.8*,15.8µM*,11.2µM*,8.2µM*
CC(C)c1ccc(S(=O)(=O)N2CCN(CC(=O)Nc3ccccc3C(F)(F)F)CC2)cc1,0.0%,?,.,-15.2%,6.2%,?
COc1ccc(CCNC(=O)C(=O)NCC2OCCN2S(=O)(=O)c2ccc(Br)cc2)cc1OC (stereo not given),1.8%,3.2%,0.0,-0.3%,-14.3%,7.4%
Cc1ccc(C)c(N2CCN(C(=O)C3CCN(S(=O)(=O)c4c(C)noc4C)CC3)CC2)c1,.,10.3µM*,?,-47.4%,-32.1%,8.2µM*
COCCOc1ccc(C(F)(F)F)cc1NC(=O)COC(=O)C12CC3CC(CC(O)(C3)C1)C2,2.5%,-19.0%,18.3,-16.2%,5.4%,-19.6%
O=C(Cc1ccccc1)Nc1ccc(Cl)cn1,5.1%,4.4%,?,-12.7%,0.2%,7.5%
CCOC(=O)/C=C/C(=O)Nc1cccc([N+](=O)[O-])c1,-2.3%,1.64µM*,-64.5*,11.2µM*,12.6µM*,4.11µM*
Oc1cccc(C2c3[nH]c4ccccc4c3CCN2Cc2ccoc2)c1 (stereo not given),0.0%,-26.3%,-4.4,?,-26.8%,-24.6%
N#Cc1nc(COc2ccc(Br)cc2)oc1N1CCCCCC1,7.4%,14.6µM*,-21.3,-2.8%,-3.2%,16.4µM*
Cc1noc(C)c1C(=O)OC(C)C(=O)N(C)c1ccccc1 (stereo not given),0.3%[56.1 µM],-2.6%,0.0,-11.5%,-13.4%,3.8%
CCN(CCNC(=O)c1ccc(CSc2nc3ccncc3[nH]2)cc1)c1ccccc1,0.0%,-1.4%,35.9,-13.2%,-19.0%,-9.5%
O=C(N=C1N=C2C=CC=CN2Cc2ccccc21)c1ccc(S(=O)(=O)N2CCCC2)cc1,.,4.2%,-11.5,-18.8%,-31.0%,?
O=C1NC[C@@H](CCCCN2C[C@H](Cc3ccc(O)cc3)N(Cc3ccccc3)C(=O)C2=O)N(CCc2ccc(O)cc2)C1=O,.,-3.0%,-1.1,.,.,-11.3%
SMILES,TDP1 block,TDP1 cell CPT,IL1B secr inh,TGFb inhibitor,HepG2 tox,DT40 TDP1 no CPT
COc1cc2c(cc1NC(=S)Nc1cccc(C(F)(F)F)c1)oc1ccccc12,3.0%,23.1µM*,-4.2,?,-22.8%,29.1µM*
CCCCCNCC(=O)Nc1cccc(C(=O)Nc2cccc(C(F)(F)F)c2)c1,.,?,-100.9*,?,-28.6%,?
Cc1cccc(NC(=O)CN(C)S(=O)(=O)c2cccc3cccnc23)c1,5.9%,?,-5.3,-13.4%,-7.1%,-23.3%
COc1ccc(CN2CCc3c(c(=O)n4ncc(C(=O)N5CCN(c6ccccc6OC)CC5)c4n3C)C2)cc1,4.1%,16.4µM*,.,?,-36.1%,11.6µM*
NCCNC(=O)Cn1c(=O)c2c3c(sc2n(Cc2ccccc2)c1=O)CCCC3,.,20.6µM*,-77.6*,11.7%,-13.1%,23.1µM*
C[C@@H](OC(=O)c1[nH]cnc1C(=O)NCc1ccc(CNC(=O)OC(C)(C)C)cc1)c1ccccc1,4.6%,20.6µM*,-21.1,?,-8.0%,16.4µM*
CCCOc1ccc(NC(=O)CC2C(=O)N(c3ccc(C)cc3)C(=O)N2C2CCCC2)cc1 (stereo not given),6.4%,?,.,?,-22.3%,?
Cn1c(SCC(=O)Nc2ccccc2)nc2ccccc2c1=O,.,2.91µM*,?,-8.5%,-13.5%,?
CNC(=S)N(CCc1c(C)[nH]c2ccccc12)Cc1cc(OC)c(OC)c(OC)c1,6.6%,?,-13.5,-40.9%,-3.1%,20.6µM*
Cc1cccc(C)c1Nc1ncnc2ccccc12,.,-21.9%,24.3,-7.1%,-1.5%,-15.6%
Cc1ccc(CN2CCN(/N=C\c3cccc([N+](=O)[O-])c3)CC2)cc1,8.6%,3.1%,-61.6*,-19.2%,-3.3%,?
Cc1c(Cl)cccc1NC(=S)NN,-2.7%,?,-6.5,-7.3%,-20.8%,?
Cn1cccc1/C=N/N1CCN(Cc2ccccc2Cl)CC1,.,-13.3%,-19.3,-6.4%,-24.6%,2.59µM*
